# Measurements as given in PMC11006913.
# Substitutions are numbered along the chain they refer to.
# How the values were obtained:
# Assay in all cases: PBM; 200 nM protein, PBS
# Conditions in all cases: dsDNA, one strand shown
# HOXB4 [1] = target: HOXB4 (Homo sapiens, UniProt P17483 148-234)
# VENTX [2] = target: T1, VENTX (Homo sapiens, UniProt O95231 78-163, R121Q)
# T1 sequence: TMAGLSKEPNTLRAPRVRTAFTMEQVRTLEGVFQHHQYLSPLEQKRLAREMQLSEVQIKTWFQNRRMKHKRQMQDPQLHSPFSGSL
# HOXA4 [3] = target: HOXA4 (Homo sapiens, UniProt Q00056 201-287, W262R)
# Sequence of HOXA4 (Homo sapiens, UniProt Q00056 201-287, W262R) (Q00056 201-287 W262R): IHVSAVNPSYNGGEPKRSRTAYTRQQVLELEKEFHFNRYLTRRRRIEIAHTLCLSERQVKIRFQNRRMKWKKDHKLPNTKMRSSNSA
# ALX4 = ALX4 (Homo sapiens, UniProt Q9H161 200-286)
# Sequence of ALX4 (Q9H161 200-286): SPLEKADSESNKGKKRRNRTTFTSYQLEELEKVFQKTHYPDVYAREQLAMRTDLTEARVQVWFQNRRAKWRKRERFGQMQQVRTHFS
# PRRX1 [4] = target: PRRX1 (Homo sapiens, UniProt P54821 80-166, F113S)
# Sequence of PRRX1 (Homo sapiens, UniProt P54821 80-166, F113S) (P54821 80-166 F113S): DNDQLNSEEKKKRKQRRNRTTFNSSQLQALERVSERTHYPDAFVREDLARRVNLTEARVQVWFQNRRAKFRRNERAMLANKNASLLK
# VENTX [5] = target: T2, VENTX (Homo sapiens, UniProt O95231 78-163, Y115F)
# T2 sequence: T1 sequence with Y38F, Q44R
# HOXB6 [6] = target: HOXB6 (Homo sapiens, UniProt P17509 132-218, K202E)
# Sequence of HOXB6 (Homo sapiens, UniProt P17509 132-218, K202E) (P17509 132-218 K202E): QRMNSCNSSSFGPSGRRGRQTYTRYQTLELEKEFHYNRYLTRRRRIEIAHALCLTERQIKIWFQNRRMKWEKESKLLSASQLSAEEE
# HOXA2 [7] = target: HOXA2 (Homo sapiens, UniProt O43364 129-215, R185T)
# Sequence of HOXA2 (Homo sapiens, UniProt O43364 129-215, R185T) (O43364 129-215 R185T): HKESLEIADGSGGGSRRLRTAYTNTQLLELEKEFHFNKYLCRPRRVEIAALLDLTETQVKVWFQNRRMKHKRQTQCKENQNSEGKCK
# HOXA4 [8] = target: HOXA4 (Homo sapiens, UniProt Q00056 201-287, R217L)
# Sequence of HOXA4 (Homo sapiens, UniProt Q00056 201-287, R217L) (Q00056 201-287 R217L): as the sequence (Q00056 201-287 W262R) above, with R17L, R62W counted along it
# HOXB4 [9] = target: HOXB4 (Homo sapiens, UniProt P17483 148-234, V174I)
# Sequence of HOXB4 (Homo sapiens, UniProt P17483 148-234, V174I) (P17483 148-234 V174I): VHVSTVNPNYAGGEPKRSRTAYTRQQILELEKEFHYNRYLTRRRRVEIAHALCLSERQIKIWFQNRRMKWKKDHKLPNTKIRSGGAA
# PAX4 = target: T3, PAX4 (Homo sapiens, UniProt O43316 9-242, R200Q)
# T3 sequence: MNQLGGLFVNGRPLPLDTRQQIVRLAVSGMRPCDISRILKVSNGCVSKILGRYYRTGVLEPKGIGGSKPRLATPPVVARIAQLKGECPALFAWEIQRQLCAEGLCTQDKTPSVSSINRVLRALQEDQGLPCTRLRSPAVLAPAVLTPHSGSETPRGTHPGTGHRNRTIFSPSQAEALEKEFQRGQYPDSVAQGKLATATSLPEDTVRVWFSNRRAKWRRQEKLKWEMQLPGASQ
# HOXA2 [10] = target: HOXA2 (Homo sapiens, UniProt O43364 129-215, R185K)
# Sequence of HOXA2 (Homo sapiens, UniProt O43364 129-215, R185K) (O43364 129-215 R185K): as the sequence (O43364 129-215 R185T) above, with T57K counted along it
# HOXA4 [11] = target: HOXA4 (Homo sapiens, UniProt Q00056 201-287)
# Sequence of HOXA4 (Homo sapiens, UniProt Q00056 201-287) (Q00056 201-287): as the sequence (Q00056 201-287 W262R) above, with R62W counted along it
# MSX2 [12] = target: MSX2 (Homo sapiens, UniProt P35548 130-214)
# Sequence of MSX2 (Homo sapiens, UniProt P35548 130-214) (P35548 130-214): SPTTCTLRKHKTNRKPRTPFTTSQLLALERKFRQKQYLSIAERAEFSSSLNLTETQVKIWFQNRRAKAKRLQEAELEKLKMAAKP
# MSX2 [13] = target: MSX2 (Homo sapiens, UniProt P35548 130-214, F161Y)
# Sequence of MSX2 (Homo sapiens, UniProt P35548 130-214, F161Y) (P35548 130-214 F161Y): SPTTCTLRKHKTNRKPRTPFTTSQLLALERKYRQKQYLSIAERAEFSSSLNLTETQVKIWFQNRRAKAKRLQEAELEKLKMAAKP
# VAX1 [14] = target: VAX1 (Homo sapiens, UniProt Q5SQQ9 86-172, T142I)
# Sequence of VAX1 (Homo sapiens, UniProt Q5SQQ9 86-172, T142I) (Q5SQQ9 86-172 T142I): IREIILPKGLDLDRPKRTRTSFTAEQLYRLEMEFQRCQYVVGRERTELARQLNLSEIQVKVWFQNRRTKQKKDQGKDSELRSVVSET
# HOXA4 [15] = target: HOXA4 (Homo sapiens, UniProt Q00056 201-287, W262F)
# Sequence of HOXA4 (Homo sapiens, UniProt Q00056 201-287, W262F) (Q00056 201-287 W262F): as the sequence (Q00056 201-287 W262R) above, with R62F counted along it
# PRRX1 [16] = target: PRRX1 (Homo sapiens, UniProt P54821 80-166)
# Sequence of PRRX1 (Homo sapiens, UniProt P54821 80-166) (P54821 80-166): as the sequence (P54821 80-166 F113S) above, with S34F counted along it
# VAX1 [17] = target: VAX1 (Homo sapiens, UniProt Q5SQQ9 86-172, K157R)
# Sequence of VAX1 (Homo sapiens, UniProt Q5SQQ9 86-172, K157R) (Q5SQQ9 86-172 K157R): as the sequence (Q5SQQ9 86-172 T142I) above, with I57T, K72R counted along it
# HOXB6 [18] = target: HOXB6 (Homo sapiens, UniProt P17509 132-218)
# Sequence of HOXB6 (Homo sapiens, UniProt P17509 132-218) (P17509 132-218): as the sequence (P17509 132-218 K202E) above, with E71K counted along it
# Sequence of HOXB4 (Homo sapiens, UniProt P17483 148-234) (P17483 148-234): as the sequence (P17483 148-234 V174I) above, with I27V counted along it
Sequence,binding signal (HOXB4 [1]),binding signal (VENTX [2]),binding signal (HOXA4 [3]),binding signal (ALX4),binding signal (PRRX1 [4]),binding signal (VENTX [5]),binding signal (HOXB6 [6]),binding signal (HOXA2 [7]),binding signal (HOXA4 [8]),binding signal (HOXB4 [9]),binding signal (PAX4),binding signal (HOXA2 [10]),binding signal (HOXA4 [11]),binding signal (MSX2 [12]),binding signal (MSX2 [13]),binding signal (VAX1 [14]),binding signal (HOXA4 [15]),binding signal (PRRX1 [16]),binding signal (VAX1 [17]),binding signal (HOXB6 [18])
CTAATTAC,"13.6 upbm affinity estimate (log intensity, higher = more binding, comparable within an allelic series)","12.7 upbm affinity estimate (log intensity, higher = more binding, comparable within an allelic series)","10.8 upbm affinity estimate (log intensity, higher = more binding, comparable within an allelic series)","14.4 upbm affinity estimate (log intensity, higher = more binding, comparable within an allelic series)","11.5 upbm affinity estimate (log intensity, higher = more binding, comparable within an allelic series)","12.7 upbm affinity estimate (log intensity, higher = more binding, comparable within an allelic series)","10 upbm affinity estimate (log intensity, higher = more binding, comparable within an allelic series)","14.2 upbm affinity estimate (log intensity, higher = more binding, comparable within an allelic series)","12.7 upbm affinity estimate (log intensity, higher = more binding, comparable within an allelic series)","14.4 upbm affinity estimate (log intensity, higher = more binding, comparable within an allelic series)","12.3 upbm affinity estimate (log intensity, higher = more binding, comparable within an allelic series)","14 upbm affinity estimate (log intensity, higher = more binding, comparable within an allelic series)","14.2 upbm affinity estimate (log intensity, higher = more binding, comparable within an allelic series)","14.1 upbm affinity estimate (log intensity, higher = more binding, comparable within an allelic series)","13.8 upbm affinity estimate (log intensity, higher = more binding, comparable within an allelic series)","14 upbm affinity estimate (log intensity, higher = more binding, comparable within an allelic series)","12.5 upbm affinity estimate (log intensity, higher = more binding, comparable within an allelic series)","13.6 upbm affinity estimate (log intensity, higher = more binding, comparable within an allelic series)","14.1 upbm affinity estimate (log intensity, higher = more binding, comparable within an allelic series)","12.3 upbm affinity estimate (log intensity, higher = more binding, comparable within an allelic series)"
GTAATTGA,"13.1 upbm affinity estimate (log intensity, higher = more binding, comparable within an allelic series)",–,"10.4 upbm affinity estimate (log intensity, higher = more binding, comparable within an allelic series)","13.8 upbm affinity estimate (log intensity, higher = more binding, comparable within an allelic series)","11 upbm affinity estimate (log intensity, higher = more binding, comparable within an allelic series)",–,–,"12.5 upbm affinity estimate (log intensity, higher = more binding, comparable within an allelic series)","12 upbm affinity estimate (log intensity, higher = more binding, comparable within an allelic series)","13.8 upbm affinity estimate (log intensity, higher = more binding, comparable within an allelic series)",–,"12.9 upbm affinity estimate (log intensity, higher = more binding, comparable within an allelic series)","13.5 upbm affinity estimate (log intensity, higher = more binding, comparable within an allelic series)","13.7 upbm affinity estimate (log intensity, higher = more binding, comparable within an allelic series)","13.4 upbm affinity estimate (log intensity, higher = more binding, comparable within an allelic series)","12.4 upbm affinity estimate (log intensity, higher = more binding, comparable within an allelic series)","11.2 upbm affinity estimate (log intensity, higher = more binding, comparable within an allelic series)","13.3 upbm affinity estimate (log intensity, higher = more binding, comparable within an allelic series)","12.6 upbm affinity estimate (log intensity, higher = more binding, comparable within an allelic series)",–
CAATTAAC,"13.2 upbm affinity estimate (log intensity, higher = more binding, comparable within an allelic series)","12.2 upbm affinity estimate (log intensity, higher = more binding, comparable within an allelic series)","10.6 upbm affinity estimate (log intensity, higher = more binding, comparable within an allelic series)","14 upbm affinity estimate (log intensity, higher = more binding, comparable within an allelic series)","11.3 upbm affinity estimate (log intensity, higher = more binding, comparable within an allelic series)","11.9 upbm affinity estimate (log intensity, higher = more binding, comparable within an allelic series)","9.99 upbm affinity estimate (log intensity, higher = more binding, comparable within an allelic series)","13.1 upbm affinity estimate (log intensity, higher = more binding, comparable within an allelic series)","12.4 upbm affinity estimate (log intensity, higher = more binding, comparable within an allelic series)","13.9 upbm affinity estimate (log intensity, higher = more binding, comparable within an allelic series)","12 upbm affinity estimate (log intensity, higher = more binding, comparable within an allelic series)","13.3 upbm affinity estimate (log intensity, higher = more binding, comparable within an allelic series)","13.9 upbm affinity estimate (log intensity, higher = more binding, comparable within an allelic series)","14 upbm affinity estimate (log intensity, higher = more binding, comparable within an allelic series)","13.6 upbm affinity estimate (log intensity, higher = more binding, comparable within an allelic series)","12.8 upbm affinity estimate (log intensity, higher = more binding, comparable within an allelic series)","11.6 upbm affinity estimate (log intensity, higher = more binding, comparable within an allelic series)","13.4 upbm affinity estimate (log intensity, higher = more binding, comparable within an allelic series)","13 upbm affinity estimate (log intensity, higher = more binding, comparable within an allelic series)","12 upbm affinity estimate (log intensity, higher = more binding, comparable within an allelic series)"
CTCAATTA,"13.1 upbm affinity estimate (log intensity, higher = more binding, comparable within an allelic series)",–,"10.4 upbm affinity estimate (log intensity, higher = more binding, comparable within an allelic series)","13.9 upbm affinity estimate (log intensity, higher = more binding, comparable within an allelic series)","11.2 upbm affinity estimate (log intensity, higher = more binding, comparable within an allelic series)",–,–,"12.6 upbm affinity estimate (log intensity, higher = more binding, comparable within an allelic series)","12 upbm affinity estimate (log intensity, higher = more binding, comparable within an allelic series)","13.8 upbm affinity estimate (log intensity, higher = more binding, comparable within an allelic series)",–,"13 upbm affinity estimate (log intensity, higher = more binding, comparable within an allelic series)","13.6 upbm affinity estimate (log intensity, higher = more binding, comparable within an allelic series)","13.9 upbm affinity estimate (log intensity, higher = more binding, comparable within an allelic series)","13.5 upbm affinity estimate (log intensity, higher = more binding, comparable within an allelic series)","12.8 upbm affinity estimate (log intensity, higher = more binding, comparable within an allelic series)","11.4 upbm affinity estimate (log intensity, higher = more binding, comparable within an allelic series)","13.4 upbm affinity estimate (log intensity, higher = more binding, comparable within an allelic series)","12.9 upbm affinity estimate (log intensity, higher = more binding, comparable within an allelic series)",–
CTAATTAG,"13.6 upbm affinity estimate (log intensity, higher = more binding, comparable within an allelic series)","13 upbm affinity estimate (log intensity, higher = more binding, comparable within an allelic series)","10.8 upbm affinity estimate (log intensity, higher = more binding, comparable within an allelic series)","14.7 upbm affinity estimate (log intensity, higher = more binding, comparable within an allelic series)","12 upbm affinity estimate (log intensity, higher = more binding, comparable within an allelic series)","12.8 upbm affinity estimate (log intensity, higher = more binding, comparable within an allelic series)","10.2 upbm affinity estimate (log intensity, higher = more binding, comparable within an allelic series)","14.2 upbm affinity estimate (log intensity, higher = more binding, comparable within an allelic series)","12.6 upbm affinity estimate (log intensity, higher = more binding, comparable within an allelic series)","14.2 upbm affinity estimate (log intensity, higher = more binding, comparable within an allelic series)","13.1 upbm affinity estimate (log intensity, higher = more binding, comparable within an allelic series)","14.3 upbm affinity estimate (log intensity, higher = more binding, comparable within an allelic series)","14.2 upbm affinity estimate (log intensity, higher = more binding, comparable within an allelic series)","14.2 upbm affinity estimate (log intensity, higher = more binding, comparable within an allelic series)","13.9 upbm affinity estimate (log intensity, higher = more binding, comparable within an allelic series)","14.1 upbm affinity estimate (log intensity, higher = more binding, comparable within an allelic series)","12.6 upbm affinity estimate (log intensity, higher = more binding, comparable within an allelic series)","13.7 upbm affinity estimate (log intensity, higher = more binding, comparable within an allelic series)","14.3 upbm affinity estimate (log intensity, higher = more binding, comparable within an allelic series)","12.2 upbm affinity estimate (log intensity, higher = more binding, comparable within an allelic series)"
